Measured values as given in PubChem BioAssay (EPA / NIEHS).
Values joined by “and” are separate entries in the source; they are usually repeats but may differ in a detail not shown here. Equal entries are not always repeated. The source holds several records for some structures; these can differ, active in one and inactive in another. Active and inactive are the calls of the source. How the source made its calls: active means hit-call score of the fitted dose curve at least 0.9, where 1 is the maximum; inactive means score below 0.9.

Experiments:
Conditions in all cases: mRNA level, 48 h; actives raise or lower the signal
[1] = read-out: Cytochrome P450 (CYP1A2), CYP1A2 (gene 1544); test: LTEA_HepaRG_CYP1A2: Life Technologies and Expression Analysis (LTEA) Assay for Cytochrome P450 (CYP1A2) using HepaRG (AID 2283479)
In short: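 CYP1A2 transcript induction or loss, quantified by Fluidigm qRT-PCR against three housekeeping genes, was fitted bidirectionally against 0.5% DMSO controls. Human HepaRG cells received eight half-log concentrations from 100 uM over 48 h.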

[2] = read-out: cysteine-aspartic acid protease (CASP8), CASP8 (gene 841); test: LTEA_HepaRG_CASP8: Life Technologies and Expression Analysis (LTEA) Assay for cysteine-aspartic acid protease (CASP8) using HepaRG (AID 2283480)
In short: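 CASP8 transcript measured by TaqMan qRT-PCR with ACTB/GAPDH/POLR2A normalization, after 48 h chemical exposure of HepaRG cells in serum-free induction medium. Eight concentrations, top 100 uM, half-log steps, 0.5% DMSO vehicle; fits in both directions versus DMSO.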

[3] = read-out: Cytochrome P450 (CYP2B6), CYP2B6 (gene 1555); test: LTEA_HepaRG_CYP2B6: Life Technologies and Expression Analysis (LTEA) Assay for Cytochrome P450 (CYP2B6) using HepaRG (AID 2283481)
In short: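 HepaRG cells plated 48 h, switched to serum-free induction medium, then dosed 48 h (8 points, half-log from 100 uM, 0.5% DMSO). RNA isolated; CYP2B6 expression measured by qRT-PCR; gain or loss fitted relative to DMSO.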

[4] = read-out: Cytochrome P450 2C19 (Homo sapiens) (UniProt P33261); test: LTEA_HepaRG_CYP2C19: Life Technologies and Expression Analysis (LTEA) Assay for CYP2C19 using HepaRG (AID 2283482)
In short: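 Transcript levels of CYP2C19 were quantified by qRT-PCR after HepaRG cells were treated for 48 hours with test chemicals up to 100 uM (eight half-log concentrations, 0.5% DMSO vehicle). Gain or loss of signal was fitted relative to DMSO.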

CYP2C9 (gene 1559) = test: LTEA_HepaRG_CYP2C9: Life Technologies and Expression Analysis (LTEA) Assay for CYP2C9 using HepaRG (AID 2283484)
In short: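 CYP2C9 transcript level, quantified by TaqMan qRT-PCR against three housekeeping genes, was fitted bidirectionally relative to 0.5% DMSO. HepaRG cultures were treated 48 h, in duplicate, at eight half-log concentrations topping at 100 uM.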

CYP2E1 (gene 1571) = test: LTEA_HepaRG_CYP2E1: Life Technologies and Expression Analysis (LTEA) Assay for CYP2E1 using HepaRG (AID 2283485)
In short: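 Assay uses 48 h exposure of HepaRG hepatic cells, eight concentrations to 100 uM. Expression of CYP2E1 is quantified by TaqMan qRT-PCR with ACTB, GAPDH and POLR2A normalization; curves fitted in both directions relative to vehicle.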

CYP4A11 (gene 1579) = test: LTEA_HepaRG_CYP4A11: Life Technologies and Expression Analysis (LTEA) Assay for CYP4A11 using HepaRG (AID 2283486)
In short: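 HepaRG, 48 h chem exposure, 8 conc (100 uM top, half-log), 0.5% DMSO vehicle; qRT-PCR readout, housekeeping-gene normalized; bidirectional curve fit vs DMSO baseline.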

[5] = read-out: Cytochrome P450 3A4 (Homo sapiens) (UniProt P08684); test: LTEA_HepaRG_CYP3A4: Life Technologies and Expression Analysis (LTEA) Assay for CYP3A4 using HepaRG (AID 2283487)
In short: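 Differentiated HepaRG cells in serum-free induction medium exposed in duplicate for 48 h to 8 half-log concentrations up to 100 uM in 0.5% DMSO. CYP3A4 mRNA measured by qRT-PCR normalized to ACTB, GAPDH and POLR2A; bidirectional fit versus DMSO.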

[6] = read-out: DNA damage-inducible transcript 3 (DDIT3), DDIT3 (gene 1649); test: LTEA_HepaRG_DDIT3: Life Technologies and Expression Analysis (LTEA) Assay for DNA damage-inducible transcript 3 (DDIT3) using HepaRG (AID 2283488)
In short: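 Eight-point concentration-response (100 uM highest, half-log dilutions) in HepaRG, 48 h, duplicate wells. Endpoint: qRT-PCR mRNA, normalized (ACTB, GAPDH, POLR2A), bidirectional fitting with DMSO as baseline.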

[7] = read-out: Pro-epidermal growth factor (Homo sapiens) (UniProt P01133); test: LTEA_HepaRG_EGF: Life Technologies and Expression Analysis (LTEA) Assay for Epidermal growth factor (EGF) using HepaRG (AID 2283489)
In short: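 HepaRG, 48 h dosing, 100 uM top, half-log x8, 0.5% DMSO. Readout: TaqMan qRT-PCR (Fluidigm array), housekeeping-normalized. Gain or loss of signal fit vs DMSO.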

[8] = read-out: Early growth response protein 1 (EGR1) transcription factor, EGR1 (gene 1958); test: LTEA_HepaRG_EGR1: Life Technologies and Expression Analysis (LTEA) Assay for Early growth response protein 1 (EGR1) transcription factor using HepaRG (AID 2283490)
In short: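 EGR1 transcript levels quantified by qRT-PCR (Fluidigm arrays) against three housekeeping genes after 48 h chemical exposure of HepaRG cells. Eight-point half-log series topping at 100 uM, 0.5% DMSO vehicle, analyzed for gain or loss.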

[9] = read-out: Ezrin (EZR), EZR (gene 7430); test: LTEA_HepaRG_EZR: Life Technologies and Expression Analysis (LTEA) Assay for Ezrin (EZR) using HepaRG (AID 2283491)
In short: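 Differentiated human HepaRG cells, 48 h after plating, were exposed in serum-free induction medium for 48 hours to eight half-log concentrations up to 100 uM in 0.5% DMSO. EZR mRNA was measured by TaqMan qRT-PCR, normalized to ACTB, GAPDH and POLR2A, and fitted bidirectionally against DMSO.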

[10] = read-out: Cytochrome P450 3A7 (Homo sapiens) (UniProt P24462); test: LTEA_HepaRG_CYP3A7: Life Technologies and Expression Analysis (LTEA) Assay for CYP3A7 using HepaRG (AID 2283492)
In short: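 Human HepaRG liver cells, 48 h post-plating, switched to serum-free induction medium and exposed in duplicate for 48 h. Dosing: 100 uM top, half-log dilutions, 8 points, 0.5% DMSO vehicle. Read-out: CYP3A7 mRNA, gain or loss fitted against DMSO baseline.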

CYP3A5 (gene 1577) = test: LTEA_HepaRG_CYP3A5: Life Technologies and Expression Analysis (LTEA) Assay for CYP3A5 using HepaRG (AID 2283493)
In short: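 Readout was CYP3A5 mRNA by qRT-PCR. HepaRG cultures were exposed for 48 h in serum-free induction medium to chemicals at up to 100 uM, and responses were fitted in both directions relative to DMSO vehicle.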

[11] = read-out: Fatty Acid-Binding Protein 1 (FABP1), FABP1 (gene 2168); test: LTEA_HepaRG_FABP1: Life Technologies and Expression Analysis (LTEA) Assay for Fatty Acid-Binding Protein 1 (FABP1) using HepaRG (AID 2283494)
In short: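 FABP1 expression by TaqMan qRT-PCR, normalised to three housekeeping genes, in HepaRG cells after 48 h chemical treatment. Eight-point half-log series topping at 100 uM in 0.5% DMSO, duplicates; gain or loss fitted relative to vehicle.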

[12] = read-out: Cytochrome P450 4A22 (Homo sapiens) (UniProt Q5TCH4); test: LTEA_HepaRG_CYP4A22: Life Technologies and Expression Analysis (LTEA) Assay for Cytochrome P450 4A22 (CYP4A22) using HepaRG (AID 2283495)
In short: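 Readout is CYP4A22 transcript induction or loss, quantified by qRT-PCR and normalized to ACTB, GAPDH and POLR2A. Human HepaRG cells receive test chemicals for 48 h at eight half-log concentrations from 100 uM in 0.5% DMSO.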

[13] = read-out: Cytochrome P450 7A1 (Homo sapiens) (UniProt P22680); test: LTEA_HepaRG_CYP7A1: Life Technologies and Expression Analysis (LTEA) Assay for Cytochrome P450 7A1 (CYP7A1) using HepaRG (AID 2283496)
In short: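 Using 0.5% DMSO as vehicle and baseline, chemicals were tested in duplicate over an 8-point range from 100 uM on HepaRG cells for 48 h; qRT-PCR signals were normalised to ACTB, GAPDH and POLR2A.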

[14] = read-out: Glutathione S-Transferase (GSTA2), GSTA2 (gene 2939); test: LTEA_HepaRG_GSTA2: Life Technologies and Expression Analysis (LTEA) Assay for Glutathione S-Transferase (GSTA2) using HepaRG (AID 2283497)
In short: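 GSTA2 transcript levels came from Fluidigm TaqMan qRT-PCR normalized to three housekeeping genes, fitted in both directions against DMSO. HepaRG cultures received chemicals for 48 h in serum-free induction medium (0.5% DMSO), 8 half-log concentrations up to 100 uM, duplicate.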

[15] = read-out: Glutamate-cysteine ligase catalytic (GCLC), GCLC (gene 2729); test: LTEA_HepaRG_GCLC: Life Technologies and Expression Analysis (LTEA) Assay for Glutamate-cysteine ligase catalytic (GCLC) using HepaRG (AID 2283498)
In short: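 Expression by TaqMan qRT-PCR, normalized to three housekeeping genes (ACTB, GAPDH, POLR2A), with up- or down-regulation fitted against DMSO. HepaRG cells dosed in duplicate for 48 h with 8 half-log concentrations up to 100 uM, vehicle 0.5% DMSO.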

[16] = read-out: growth arrest and DNA damage 45 (GADD45G), GADD45G (gene 10912); test: LTEA_HepaRG_GADD45G: Life Technologies and Expression Analysis (LTEA) Assay for growth arrest and DNA damage 45 (GADD45G) using HepaRG (AID 2283499)
In short: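 Gain or loss of GADD45G mRNA, quantified by TaqMan qRT-PCR against three housekeeping genes, is fitted in both directions relative to 0.5% DMSO. Human HepaRG cultures receive test chemical for 48 h at up to 100 uM.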

Measured: AC50

Chain of Cytochrome P450 3A7 (Homo sapiens) (P24462 whole entry, looked up): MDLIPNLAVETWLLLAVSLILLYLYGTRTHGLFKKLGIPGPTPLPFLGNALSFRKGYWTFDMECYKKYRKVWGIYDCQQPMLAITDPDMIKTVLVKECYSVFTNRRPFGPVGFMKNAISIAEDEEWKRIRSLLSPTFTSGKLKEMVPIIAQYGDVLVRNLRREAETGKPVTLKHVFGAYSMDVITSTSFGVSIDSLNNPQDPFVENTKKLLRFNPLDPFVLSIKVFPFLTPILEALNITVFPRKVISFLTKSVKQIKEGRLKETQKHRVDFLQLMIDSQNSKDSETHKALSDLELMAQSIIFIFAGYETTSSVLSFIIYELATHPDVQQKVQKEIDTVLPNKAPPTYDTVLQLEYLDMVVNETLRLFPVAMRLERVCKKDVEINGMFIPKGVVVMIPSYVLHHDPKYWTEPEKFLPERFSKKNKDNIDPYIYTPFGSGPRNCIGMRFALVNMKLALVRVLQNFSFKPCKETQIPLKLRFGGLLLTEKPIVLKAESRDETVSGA
Chain of Cytochrome P450 3A4 (Homo sapiens) (P08684 whole entry, looked up): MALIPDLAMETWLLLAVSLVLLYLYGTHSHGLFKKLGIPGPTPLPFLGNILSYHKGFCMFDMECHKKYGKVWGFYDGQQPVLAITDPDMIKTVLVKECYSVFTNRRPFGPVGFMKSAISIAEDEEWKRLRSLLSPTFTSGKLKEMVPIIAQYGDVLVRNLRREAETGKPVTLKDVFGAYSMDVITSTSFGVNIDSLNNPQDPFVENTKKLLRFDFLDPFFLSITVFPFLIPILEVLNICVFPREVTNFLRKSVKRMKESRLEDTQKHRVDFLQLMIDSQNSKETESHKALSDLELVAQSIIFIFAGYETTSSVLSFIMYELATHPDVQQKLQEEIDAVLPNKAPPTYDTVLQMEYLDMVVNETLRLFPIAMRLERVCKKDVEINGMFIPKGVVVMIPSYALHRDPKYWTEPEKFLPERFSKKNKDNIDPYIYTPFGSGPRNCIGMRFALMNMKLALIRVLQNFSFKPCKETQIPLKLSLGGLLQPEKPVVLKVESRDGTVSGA
Chain of Cytochrome P450 2C19 (Homo sapiens) (P33261 whole entry, looked up): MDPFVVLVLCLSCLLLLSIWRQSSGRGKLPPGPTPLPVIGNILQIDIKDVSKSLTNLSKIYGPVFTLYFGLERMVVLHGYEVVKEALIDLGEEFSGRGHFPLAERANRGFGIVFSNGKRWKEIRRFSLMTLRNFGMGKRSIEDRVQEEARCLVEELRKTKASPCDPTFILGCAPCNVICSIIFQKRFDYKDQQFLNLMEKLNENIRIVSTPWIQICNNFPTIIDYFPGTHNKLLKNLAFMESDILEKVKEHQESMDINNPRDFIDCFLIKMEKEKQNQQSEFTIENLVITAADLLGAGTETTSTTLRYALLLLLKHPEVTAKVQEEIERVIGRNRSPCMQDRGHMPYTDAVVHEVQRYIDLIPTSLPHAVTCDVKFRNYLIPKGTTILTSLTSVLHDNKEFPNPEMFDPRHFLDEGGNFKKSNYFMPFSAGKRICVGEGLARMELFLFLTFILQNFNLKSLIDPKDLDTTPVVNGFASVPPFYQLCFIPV

O=C(Nc1ccc2[nH]ccc2c1)c1cc2cc(F)ccc2n1Cc1cccc(F)c1
active: [1] 12.5 µM | [3] 35.1 µM | [4] 73.6 µM | CYP2C9 (gene 1559) 35.7 µM | CYP2E1 (gene 1571) 21.9 µM | CYP4A11 (gene 1579) 16.6 µM | [5] 83.5 µM | [6] 18 µM | [9] 9.92 µM | [10] 75.6 µM | CYP3A5 (gene 1577) 92.9 µM | [11] 23.9 µM | [12] 22.3 µM | [13] 30.7 µM | [14] 31.2 µM | [15] 23.6 µM
inactive: [2] | [7] | [8] | [16]

Cc1ccccc1N
inactive: all assays above

CC12CC1(C)C(=O)N(c1cc(Cl)cc(Cl)c1)C2=O (configuration not stated)
active: [1] 3.26 µM | [3] 4.53 µM | [4] 8.3 µM | CYP2E1 (gene 1571) 16.6 µM | CYP4A11 (gene 1579) 9.13 µM | [5] 5.34 µM | [11] 9.46 µM | [13] 16.9 µM
not listed: [12]
inactive: all other assays above

CC(=O)[O][Hg][c]1ccccc1
inactive: CYP4A11 (gene 1579) | [6] | [9]
active: [1] 5 µM | [2] 26.6 µM | [3] 6.12 µM | [4] 5 µM | CYP2C9 (gene 1559) 0.862 µM | CYP2E1 (gene 1571) 13.2 µM | [5] 3.76 µM | [8] 26.9 µM | [10] 5 µM | CYP3A5 (gene 1577) 11 µM | [11] 13 µM | [14] 25.4 µM | [15] 23.1 µM | [16] 82.8 µM

ClCC(Cl)CCl
active: [3] 17.7 µM
inactive: all other assays above

Cn1sc(Cl)cc1=O
inactive: all assays above

CCOP(=S)(OCC)Oc1nc(Cl)c(Cl)cc1Cl
active: [1] 50 µM | [3] 11.4 µM | [4] 23.8 µM | CYP2E1 (gene 1571) 50 µM | [5] 37.2 µM | [11] 50 µM | [13] 50 µM
inactive: all other assays above

COc1cc(-c2ccc(N)c(OC)c2)ccc1N
inactive: [2] | [4] | CYP2C9 (gene 1559) | [5] | [6] | [7] | [8] | [9] | [10] | CYP3A5 (gene 1577) | [13] | [14] | [15] | [16]
active: [1] 23.6 µM and 25.8 µM | [3] 3.49 µM and 4.26 µM | CYP2C9 (gene 1559) 77.4 µM | CYP2E1 (gene 1571) 38.1 µM and 24.1 µM | CYP4A11 (gene 1579) 62.6 µM and 50 µM | [5] 19.9 µM | [6] 80.3 µM | [7] 13.3 µM | [10] 82.9 µM | [11] 46.3 µM and 32.8 µM | [12] 38.3 µM and 50 µM | [13] 57.4 µM
